# Hits are enriched below; roughly 10% of the tested compounds scored in any of these assays.
# 3T3 cytotox = NIH 3T3 cell cytotoxicity; AID 1345082; Potency, µM (doses to about 96.7 µM), for the others: at the highest dose activity change, negative = cytotoxicity, most hits filed as inhibitors; actives 4.3% (n = 94,000); NIH 3T3 viability, CellTiter-Glo ATP luminescence, 48-72 h; also: nearly all actives have a fitted effect of over 55% in size
#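 Cytotoxicity is measured as loss of cellular ATP: NIH 3T3 cells (400/well) are exposed to compound for 48 or 72 hr at 37 °C, then CellTiter-Glo luminescence is imaged after 10 min at room temperature.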
# FLuc inh = blocks purified firefly luciferase enzyme activity | purified P. pyralis luciferase, luminescence, biochemical | Potency, µM (doses to about 115 µM), usual class: inhibitors | actives 2.5% (n = 76,000) | AID 1347043; also: nearly all actives have a fitted effect of over 65% in size
#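 Luminescence read by CCD imaging after purified firefly luciferase (10nM final) was added to substrate buffer holding 10uM D-luciferin and 10uM ATP, pH 7.5, pre-dosed with compound.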
# hNpr1 antagonist = antagonists of human natriuretic peptide receptor Npr1 | P16066 | HEK293 hNpr1 GloSensor cGMP, ANP-stimulated luminescence | Potency, µM (top dose mostly 46.3 µM), for inactives: at the top dose activity change, negative = inhibition, actives largely listed as inhibitors | actives 1.6% (n = 76,000) | AID 1347048; calls by dose curve; also: nearly all actives have a fitted effect of over 60% in size
#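 HEK293 cells stably expressing human Npr1 and cGMP GloSensor pGS-40F, loaded 2 h with 2% GloSensor reagent, given compound 30 min at room temperature. Luminescence read before and 20 min after 0.1 nM hNppA.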
# GPT2 inh = GPT2 alanine aminotransferase inhibition. Q8TD30. AID 1671188. Potency, µM (series often up to 57.7 µM), for inactives: at the highest dose activity change, negative = inhibition, hits mostly inhibitors. Recombinant GPT2, coupled pyruvate oxidase/HRP Amplex Red fluorescence. actives 0.25% (n = 100,000); also: nearly all actives have a fitted effect of over 60% in size
# Target sequence (Q8TD30 whole entry, looked up): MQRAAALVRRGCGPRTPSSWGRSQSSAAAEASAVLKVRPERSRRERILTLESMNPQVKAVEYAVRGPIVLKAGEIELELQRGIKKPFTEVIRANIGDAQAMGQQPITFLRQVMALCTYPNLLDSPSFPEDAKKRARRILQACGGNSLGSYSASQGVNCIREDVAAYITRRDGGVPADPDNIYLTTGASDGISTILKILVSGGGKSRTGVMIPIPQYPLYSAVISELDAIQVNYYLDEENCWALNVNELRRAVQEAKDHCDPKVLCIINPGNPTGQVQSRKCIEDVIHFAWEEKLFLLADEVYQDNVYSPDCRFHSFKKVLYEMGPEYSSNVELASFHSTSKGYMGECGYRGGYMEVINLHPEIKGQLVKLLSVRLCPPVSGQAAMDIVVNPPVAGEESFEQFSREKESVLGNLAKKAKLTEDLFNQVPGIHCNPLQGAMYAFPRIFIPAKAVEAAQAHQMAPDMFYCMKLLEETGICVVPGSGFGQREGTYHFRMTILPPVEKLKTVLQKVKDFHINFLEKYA
#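 Inhibition is scored from Amplex Red fluorescence generated when pyruvate oxidase and HRP act on pyruvate released by GPT2. Reactions contain 10ng/uL enzyme, 250uM a-KG and 2mM L-alanine and run 30 min at room temperature.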
# HEK293 tox = HEK 293 cell cytotoxicity | actives 6.6% (n = 94,000) | Potency, µM (titrated, usually from 115 µM), inactives show at the highest dose activity change, negative = cytotoxicity, actives largely listed as inhibitors | HEK 293 viability, ATP luminescence (CellTiter-Glo), 48-72 h | AID 1345083; also: nearly all actives have a fitted effect of over 60% in size
#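 qHTS cytotoxicity; HEK 293, 250 cells/well; compound pinned; 48 or 72 hr, 37 degree Celsius, 5% CO2, 95% humidity; CellTiter-Glo, 10 min RT; luminescence (ATP).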
# Numbers without * were called inactive; i = inactive; ? = inconclusive; . = no result given; [ ] = dose if it differs, or a comment. Unless noted, calls follow the shape of the dose curve; as a rule, active = well fitted curve in the direction sought with a large enough effect; inconclusive = small, poorly fitted or top-dose-only effect, or another doubt; inactive = no such curve, though single readings can be large; an effect the other way counts as inactive or inconclusive. % is scaled to controls: 0 for no effect and ±100 for the full control effect; potency is read from the fitted curve at half-maximal effect.
SMILES,3T3 cytotox,FLuc inh,hNpr1 antagonist,GPT2 inh,HEK293 tox
Cc1c(-c2ccccc2)[nH]c2c(CNC(=O)CCn3cnnn3)cc(Cl)cc12,?,?,2%,-6%,?
O=C(C[C@@H]1CCNC[C@@H]1Cc1cc(-c2ccccc2)on1)N1CCOCC1,-1%[174 µM],i,1%[70.6 µM],i,-1%[172 µM]
O=C(NCC1CC1)c1nc2cccnc2n(Cc2ccccc2)c1=O,?,.,.,i,-29%[172 µM]
Cn1ccnc1-c1ccc(N2CCCC(CO)(CCOc3ccccc3)C2)nn1 (stereo not given),?,i,?,-5%,32µM*
O=C(NC1CCN(c2cc(-c3ccc(Cl)cc3)[nH]n2)C1)c1ccc2[nH]ccc2c1 (stereo not given),40µM*,?,-24%,?,?
Cc1ccc(-c2cn3c(n2)CO[C@@H](CNC2CCCC2)C3)cc1,100µM*,63µM*,3%[70.6 µM],-13%[88.5 µM],100µM*
CN1CCCC2(Cc3ccccc3CN(C(=O)CCCC(=O)O)C2)C1 (stereo not given),i,.,.,i,i
O=C1NCCCCCCN(Cc2ccncc2)[C@@H]2CN(Cc3ccccn3)CC[C@H]12,-12%,i,4%,i,-1%
Cc1ccccc1C(=O)N1CCC(n2cc(-c3nc(-c4ccccc4)no3)nn2)C1 (stereo not given),?,?,7.9µM*,i,?
O=C(NCc1ccccc1F)c1cn2cc(-c3ccc(F)cc3)sc2n1,-17%[138 µM],.,.,1%[88.5 µM],-9%[172 µM]
COCC(=O)N[C@H]1C[C@@H](Cc2cc(CN(C)Cc3ccccc3)on2)C1(C)C,?,i,-18%[70.6 µM],?,?
CNC(=O)c1cc(C)nc2onc(C3CCN(C(=O)NC(C)C)C3)c12 (stereo not given),-20%,.,.,.,-9%
Fc1ccc(Nc2cc3c(cn2)CN(Cc2ccccc2)CCN3)cc1,32µM*,?,-21%[70.6 µM],?,-97%[172 µM]
CN1C(=O)[C@@H]2C[C@@H](CN2Cc2ccccc2F)Oc2ccccc21,-9%[138 µM],i,0%[70.6 µM],-10%[88.5 µM],-10%[172 µM]
Fc1ccc(-c2ccc3ncc(Nc4ccc(Cl)cn4)n3n2)cc1,100µM*,i,-23%[70.6 µM],i,100µM*
COC1C(=O)N(c2cccc(F)c2)C12CCN(C(=O)CC1CCN(C(C)=O)CC1)CC2 (stereo not given),-10%,i,-3%,4%,-22%
Cc1ccc(C(=O)N2CCCN(c3cc(-c4ccc(C)c(C)c4)[nH]n3)CC2)cc1C,?,i,-11%,?,35µM*
CC(C)Cc1ccc(S(=O)(=O)N2CCCC(Cn3cnc4cccnc43)C2)cc1 (stereo not given),?,i,-22%,?,45µM*
COc1cccc(C(O)c2nc(C(=O)Nc3ccc(OC)c(OC)c3)c(C)o2)c1 (stereo not given),-24%[138 µM],25µM*,3%[70.6 µM],i,?
CC(C)CCN1CCOc2cc(C(=O)NCc3cccs3)ccc2C1,?,i,-5%[70.6 µM],?,?
Cc1cc(C)cc(-c2ccc(CN)cc2)c1,?,.,.,i,28µM*
COCC(=O)N1CCC[C@@H]1C(=O)N1CCCC(c2nc3ccncc3[nH]2)C1 (stereo not given in full),1%,.,.,i,1%
COc1ccccc1-c1cccc(CN2CCCC(C(=O)NC3CCOC3)C2)c1 (stereo not given),?,.,.,i,?
Cc1cn2nnc(C(=O)NCc3ccc4c(c3)OCO4)c2c(=O)[nH]1,4%,40µM*,2%,-2%,7%
COc1ncccc1-c1nc(-c2c(C)noc2C)cc2cc(C(C)C)oc12,?,i,1%[70.6 µM],-4%[88.5 µM],89µM*
Fc1ccccc1CN1CCNc2cnc(Oc3ccccc3)cc2C1,?,i,-4%[70.6 µM],-15%[88.5 µM],79µM*
O=C(C1CN(c2ccc(F)cc2)C(=O)N1)N1CCN(Cc2ccccc2)CC1 (stereo not given),28µM*,i,22%,i,25µM*

# Source: PubChem (National Center for Advancing Translational Sciences (NCATS))
